PostGolgi yeast = growth inhibition of a yeast mutant, post-Golgi transport screen | post-Golgi transport phenotypic cell assay | inhibition, % at 10 µM | hit rate 0.9% among 98,000 | AID 739;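 note: yeast cells grown in 1536-well plates; yeast grown about 18 h at 30C before absorbance read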
sEH activator = increases human soluble epoxide hydrolase activity; P34913; purified human sEH enzymatic activity, activator screen; activation, % at 2 µM; hit rate 0.04% among 91,000; in the data active = activation above about 37%
Target sequence (P34913 whole entry, looked up): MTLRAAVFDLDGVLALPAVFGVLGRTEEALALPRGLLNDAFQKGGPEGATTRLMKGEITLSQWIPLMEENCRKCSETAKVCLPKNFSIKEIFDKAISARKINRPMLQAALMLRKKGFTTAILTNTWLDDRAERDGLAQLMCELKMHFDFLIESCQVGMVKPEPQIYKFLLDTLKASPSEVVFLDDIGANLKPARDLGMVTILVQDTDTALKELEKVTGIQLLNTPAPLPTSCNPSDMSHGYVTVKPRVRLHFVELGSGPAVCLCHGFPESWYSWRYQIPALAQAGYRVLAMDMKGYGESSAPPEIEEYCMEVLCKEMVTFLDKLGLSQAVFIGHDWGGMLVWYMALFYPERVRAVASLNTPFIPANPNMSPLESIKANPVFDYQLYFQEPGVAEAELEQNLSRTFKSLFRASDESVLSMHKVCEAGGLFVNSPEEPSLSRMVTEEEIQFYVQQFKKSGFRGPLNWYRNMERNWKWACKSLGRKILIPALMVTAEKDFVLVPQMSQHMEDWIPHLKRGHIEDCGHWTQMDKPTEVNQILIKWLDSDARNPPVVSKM
sEH inh = blocks human soluble epoxide hydrolase activity. hit rate 0.34% among 91,000. P34913. recombinant human sEH enzymatic activity assay. inhibition, % at 2 µM; in the data active = inhibition above about 80%
Cav3 T inh = blocks human Cav3.2 T-type calcium channel. B-score at 10 µM. Cav3.2-expressing cells, Fluo-4 calcium fluorescence FDSS; hits give low values. hit rate 4% among 100,000. O95180;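 active = single-dose well whose peak fluorescence ratio is a statistical outlier from its plate by either plate-standardised score or position-corrected B-score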
PostGolgi ctrl = yeast control strain growth, post-Golgi counter-screen; efflux-deficient yeast background strain, growth absorbance A615, 16 h; inhibition, % at 10 µM; hit rate 5% among 98,000
Of the large screens only hits and unclear results are named; the others gave an inactive call. Shown are actives, neighbours in structure and some others; about 7.8% of the full set was active somewhere. Cut-off read from the data, not from the text of the source, unless noted: active = inhibition above about 30%; inactive = the rest.

CCOC(=O)Cn1c(=N)n(Cc2ccccc2F)c2ccccc21	none
CCc1ccccc1NC(=O)CN1C(=O)C2CCCN2c2ncc(Cl)cc21 (stereo not given)	none
Cc1cc(N2CCN(c3ccccc3)CC2)nc(-c2ccccc2)n1	PostGolgi ctrl 67
Oc1ccccc1-c1cc(-c2ccccc2Cl)[nH]n1	PostGolgi ctrl 75
Cc1ccccc1NS(=O)(=O)c1cc(C(=O)Nc2ccccc2-c2ccccc2)ccc1Cl	Cav3 T inh -3.39
CCOC(=O)C1CCN(c2ncnc3c2oc2ccccc23)CC1	none
CCC1CCCCN1c1cc(C)nc2cc(-c3cccc(C)c3)nn12 (stereo not given)	PostGolgi ctrl 55
O=S(=O)(Nc1ccc(-c2nc3ccccc3o2)cc1)c1ccccc1	PostGolgi ctrl 39
COc1ccc(OCCCC(=O)Nc2cc([N+](=O)[O-])ccc2C)cc1	none
CNC(=S)NNC(=O)c1cccn(Cc2ccc(Cl)c(Cl)c2)c1=O	none
CC(=O)O[C@@H]1[C@@]2(C)O[C@H]2CC[C@]23O[C@H]2[C@H](OC3=O)C2=C(C)C(=O)O[C@@]21O	none (no result: PostGolgi yeast, sEH activator, sEH inh, PostGolgi ctrl)
Cc1ccc(-n2nnc(-c3cccnc3Cl)n2)cc1	none (no result: PostGolgi yeast, sEH activator, sEH inh, PostGolgi ctrl)
CCCCCC/C(=N/O)c1ccccn1	PostGolgi ctrl 40
O=C(Cc1ccccc1)N/N=C/c1cccs1	none
CN1CCN(CCC(=O)Nc2cccc(F)c2)CC1	Cav3 T inh -5
CCn1c(CCn2ccnc2C)n[nH]c1=S	PostGolgi ctrl 38
Cc1ccccc1-n1c(SCC(=O)c2cc(C)n(C)c2C)nnc1-c1ccncc1	none
N=c1c2c(-c3ccccc3)c(-c3ccccc3)n(Cc3ccco3)c2ncn1CCO	Cav3 T inh -7.41 (no result: PostGolgi yeast, PostGolgi ctrl)
CCOC(=O)C(=CNc1cc(C)nn1-c1ccc(Cl)cc1)C(=O)OCC	PostGolgi ctrl 40.1
Cc1nn(C)c(C)c1S(=O)(=O)N(CC(=O)N1CCc2ccccc2C1)c1ccc(C(C)C)cc1	Cav3 T inh -4.8
CC(C)OCCCNC(=O)Cn1nc(-c2ccccc2)ccc1=O	none (no result: sEH activator, sEH inh)
COC(=O)CCN1CCC(C(N)=O)CC1	none
O=C1C2C3C=CC(C3)C2C(=O)N1/N=C/c1cn(Cc2ccc(F)cc2)c2ccccc12 (stereo not given)	PostGolgi ctrl 37.3
Cc1ccc(-c2nc3cnccn3c2Nc2c(C)cccc2C)o1	none
CCOC(=O)c1nn(-c2ccccc2)c(C#N)c1NC(=O)c1nn(CC)cc1Br	PostGolgi ctrl 44
COC(=O)C1=C(C(=O)OC)[C@@H]2N(C)c3ccccc3[C@@]23C[C@@H](C(=O)OC)N(C(=O)c2cc(C)oc2C)C3=N1	none (no result: PostGolgi yeast, sEH activator, sEH inh, PostGolgi ctrl)
CCOc1ccc(NS(=O)(=O)c2cc(Cl)ccc2OC)cc1	none
CSc1nc(-c2ccccc2)nn1C(=O)c1ccc(Cl)cc1	none
Cc1ccc(C)c(S(=O)(=O)N/N=C2/CCCc3ccccc32)c1	none
C=CCOc1cccc(C2C(C(=O)c3ccc(C)o3)=C(O)C(=O)N2c2nccs2)c1 (stereo not given)	Cav3 T inh -5.1
CCCCCCn1c(CN2CCCCC2C)nc2c1c(=O)n(C)c(=O)n2C (stereo not given)	none (no result: PostGolgi yeast, PostGolgi ctrl)
Cc1[nH]n(-c2ccccc2)c(=O)c1Sc1ccc(Cl)cc1	PostGolgi ctrl 35
Cc1cc(Nc2ccc(F)cc2Cl)n2nc(C)nc2n1	PostGolgi ctrl 32 (no result: sEH activator, sEH inh)
CCN(CCCn1c(SCC#N)nc2ccccc2c1=O)c1ccccc1	Cav3 T inh -5.4
COc1cc(C(=O)Nc2ccc(-n3cnnn3)c(C)c2)cc(OC)c1OC	Cav3 T inh -4.36
Cc1ccc(-n2c(Cc3cccn3C)nnc2SCC(=O)Nc2cc(C)on2)cc1	none (no result: sEH activator, sEH inh)
COCC(=O)n1nc(NCc2ccc(OC)cc2)nc1NCc1ccc(OC)cc1	PostGolgi yeast 49, Cav3 T inh -8.9, PostGolgi ctrl 87
CCCN1C(=O)C(O)(CC(=O)c2ccc3c(c2)OCCO3)c2ccccc21 (stereo not given)	none
Cc1cc(C)c2cc(CN(CCO)C(=O)Nc3ccc(Cl)cc3)c(=O)[nH]c2c1	PostGolgi ctrl 47 (no result: sEH activator, sEH inh)
COC(=O)c1sccc1NC(=O)CSc1ccccc1NS(=O)(=O)c1ccc(Cl)cc1	Cav3 T inh -6
c1ccc(-c2csc3nnc(SCc4ccc5c(c4)OCO5)n23)cc1	PostGolgi ctrl 33
O=Cc1cn(CC(=O)N2CCOCC2)c2ccccc12	none (no result: PostGolgi yeast, PostGolgi ctrl)
Cc1ccc2[nH]c3c(N4CCN(Cc5ccccc5)CC4)ncnc3c2c1	none (no result: sEH activator, sEH inh)
Cc1ccc2cc(C=C(C#N)C#N)c(N3CCCCC3)nc2c1	PostGolgi ctrl 35.5

Compound activity (PubChem)
